Cav3 T inh – Cav3.2 calcium influx blockers – cell-based, Fluo-4 calcium fluorescence, FDSS, MLSMR library, primary screen; Voltage-dependent T-type calcium channel subunit alpha-1H (Homo sapiens), O95180; Cav3.2-expressing cells; active compounds read low; 100,000 tested, 4% active; B-score at 10 µM;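 active = single-dose well whose peak fluorescence ratio is a statistical outlier from its plate by either plate-standardised score or position-corrected B-score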
hDAT+cocaine – changed hDAT dopamine uptake under cocaine IC80, either direction, primary screen, cocaine antagonist project, cell-based, LLC-PK1 hDAT, [14C]-dopamine uptake, MLSMR | AID 449768, 2010 | LLC-PK1 hDAT cells, [14C]-dopamine uptake with cocaine IC80; actives deviate in either direction | B-score at 10 µM | 110,000 tested, 1.3% active;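 active = Z score or B-score, a plate-position-corrected score, falls beyond the plate's 99.7% confidence bounds, in either direction; inactive = both scores lie inside the 99.7% bounds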;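 note: scored against the spread of the other compound wells on the same plate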
PLAP activator – PLAP enzyme activators, biochemical, luminescence, HTS | activation fold at 20 µM | 96,000 tested, 1.2% active | Alkaline phosphatase, placental type (Homo sapiens), P05187 | purified PLAP enzyme, luminescent substrate read-out; active compounds read high | AID 696, 2007; in the data active = activation fold above about 2
D1 mod – D1 CRE-luciferase signal change, two-sided – cell-based, HEK293 D1, dopamine EC30, D1 allosteric modulator project, primary screen; D(1A) dopamine receptor (Homo sapiens), P21728; dopamine EC30 potentiation; actives deviate in either direction; B-score at 10 µM; 58,000 tested, 5.9% active; AID 641, 2007;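 active = luminescence count or its row- and column-corrected plate score outside the 99.7% band of the plate's sample wells, on either side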
PostGolgi ctrl – growth inhibition of yeast control strain, primary screen, counter-screen for post-Golgi transport modulator project. efflux-deficient yeast background strain, growth absorbance A615, 16 h. inhibition, % at 10 µM. 98,000 tested, 5% active. AID 738, 2007
PostGolgi yeast – phenotypic screen on post-Golgi transport, primary screen. 98,000 tested, 0.9% active. inhibition, % at 10 µM. post-Golgi transport phenotypic cell assay;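 note: yeast cells grown in 1536-well plates; yeast grown about 18 h at 30C before absorbance read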
* = called active by the depositor. Compounds with a hit are over-represented: about 12% of the library has one in this group of screens. Cut-off read from the data, not from the text of the source, unless noted: active = inhibition above about 30%; inactive = the rest.

For Cc1nnc(NC(=O)c2cccc(Br)c2)s1 the results were Cav3 T inh 0.707, hDAT+cocaine 0.27, PLAP activator 0.9, PostGolgi ctrl 5.8 and PostGolgi yeast 17.0.
`CN(C)CCNC(=O)Cn1nc(C(F)F)cc1C1CC1` gave Cav3 T inh 0.177, hDAT+cocaine 0.0816, PLAP activator 0.9, D1 mod -0.0833, PostGolgi ctrl 31.6* and PostGolgi yeast -3.2.
Screening CC(=O)c1cc2c(cc1NC(=O)CSc1nc3ccccc3o1)OCO2 returned Cav3 T inh -1.32, hDAT+cocaine -0.447, PLAP activator 0.8, D1 mod 0.0239, PostGolgi ctrl 4.7 and PostGolgi yeast -1.4.
Screening O=c1cc(-c2ccccc2)nc(N2CCN(Cc3ccccc3)CC2)[nH]1 returned hDAT+cocaine -0.0123, PLAP activator 1.5, D1 mod 2.03, PostGolgi ctrl 38.9* and PostGolgi yeast 12.9.
For CC(C)(C)C(=O)C(Cc1ccccc1)n1cncn1 (stereo not drawn) the results were Cav3 T inh 1.89, hDAT+cocaine -0.581, PLAP activator 0.9, PostGolgi ctrl 45.4* and PostGolgi yeast 51.1*.
For CSc1nc2nccc(-c3ccc(-c4ccccc4)cc3)n2n1 the results were Cav3 T inh 0.0257, hDAT+cocaine -0.638, PLAP activator 0.9, PostGolgi ctrl -0.4 and PostGolgi yeast 5.7.
Screening O=C(CSc1nc2ccccc2o1)Nc1ccc(N2CCOCC2)c(Cl)c1 returned Cav3 T inh -3.76*, hDAT+cocaine 0.00516, PLAP activator 1, D1 mod -0.369, PostGolgi ctrl 0.6 and PostGolgi yeast -5.7.
O=S(=O)(c1ccc(Br)cc1)N1CCCC1c1nc2ccccc2s1 (stereo not drawn) was read as Cav3 T inh -4.6*, hDAT+cocaine 0.461, PostGolgi ctrl 40.0* and PostGolgi yeast -7.2.
Screening CN(C)CCCn1c(NC(=O)C2CCCCC2)nc2ccccc21 returned Cav3 T inh -3.59*, hDAT+cocaine -0.302, PLAP activator 1.8, D1 mod -2.88, PostGolgi ctrl 1.4 and PostGolgi yeast 1.4.
`CCCCCn1c(N2CCOCC2)nc2c1c(=O)n(CC(N)=O)c(=O)n2C` gave Cav3 T inh -0.135, hDAT+cocaine -1.9, PLAP activator 1.2, D1 mod 0.0289, PostGolgi ctrl 4.7 and PostGolgi yeast 4.7.
For CC(C)OC(=O)C1C2C=CC3(CN(Cc4cccs4)C(=O)C13)O2 (stereo not drawn) the results were Cav3 T inh -0.31, hDAT+cocaine 2.21, PLAP activator 1 and D1 mod -0.778.
Screening CCCSc1nnc2n(C)c(=O)c3c4c(sc3n12)CCC4 returned Cav3 T inh 0.057, hDAT+cocaine 0.0794, PLAP activator 1.7, PostGolgi ctrl 3.4 and PostGolgi yeast 3.6.
`C=C(C)COc1ccc(-c2n[nH]c(C)c2-c2ccc(OC)cc2)c(O)c1` gave Cav3 T inh 0.0845, hDAT+cocaine 0.808, PLAP activator 1.6, PostGolgi ctrl 23.5 and PostGolgi yeast -2.5.
CN1CCc2c(sc3nc(SCC(N)=O)n(-c4ccccc4)c(=O)c23)C1 was read as Cav3 T inh 1.59, hDAT+cocaine -0.989, PLAP activator 1.5, D1 mod 0.654, PostGolgi ctrl 25.0 and PostGolgi yeast -1.6.
Screening Cc1ccc(C(C(=O)NC2CCCCC2)N(Cc2ccco2)C(=O)Cn2cnc3ccccc32)cc1 (stereo not drawn) returned Cav3 T inh -5.15* and hDAT+cocaine 1.16.
For c1cnc2ccc(C(c3nnnn3C3CCCC3)N3CCN(c4nc5ccccc5s4)CC3)cc2c1 (stereo not drawn) the results were Cav3 T inh -3.86*, hDAT+cocaine -0.2, PLAP activator 1.6, D1 mod 0.473, PostGolgi ctrl 3.3 and PostGolgi yeast 4.7.
For CC(C)NC(=O)CN(C(=O)CCC(=O)Nc1ccccn1)c1ccc(F)c(Cl)c1 the results were Cav3 T inh -0.728, hDAT+cocaine -0.251, PLAP activator 1, PostGolgi ctrl 3.0 and PostGolgi yeast 1.5.
For CN(C)S(=O)(=O)c1ccc(NC(=O)CN2CCN(C(c3ccccc3)c3ccccc3)CC2)cc1 the results were Cav3 T inh -0.647, hDAT+cocaine 1.15, PLAP activator 0.9, PostGolgi ctrl 3.0 and PostGolgi yeast 14.4.
For COc1ccc(CCNC(=O)CSc2nc(O)c(C(C)C)c(=O)[nH]2)cc1OC the results were Cav3 T inh 1.02 and hDAT+cocaine 1.32.
For CC(=O)Nc1nc(C2COc3ccccc3O2)cs1 (stereo not drawn) the results were Cav3 T inh 0.883, hDAT+cocaine -1.4, PLAP activator 0.9, PostGolgi ctrl 3.8 and PostGolgi yeast -4.5.
Screening COc1ccc(NS(=O)(=O)c2cc([N+](=O)[O-])ccc2N/N=C\c2c(C)[nH]c3ccccc23)cc1 returned Cav3 T inh 0.0263, hDAT+cocaine -0.0136, PLAP activator 1, PostGolgi ctrl 13.5 and PostGolgi yeast -0.3.
CSc1nc2nccc(-c3ccc(Oc4ccccc4)cc3)n2n1 was read as Cav3 T inh 0.722, hDAT+cocaine 0.579, PLAP activator 1.3, PostGolgi ctrl 32.7* and PostGolgi yeast -1.1.
Screening Cc1oc2nc(SCC(=O)NC3CCCCC3)nc(N)c2c1C returned hDAT+cocaine 0.463 and D1 mod 0.736.
`O=C(NCc1ccccc1)N1CCN(c2ccc(F)cc2)CC1` gave Cav3 T inh -4.26* and hDAT+cocaine -0.824.
`O=C(CN(Cc1ccccc1)C(=O)c1cc2c(s1)CCC2)NCc1cccs1` gave Cav3 T inh -4.53*, hDAT+cocaine 1.26, PLAP activator 1, PostGolgi ctrl 35.0* and PostGolgi yeast 0.9.
Screening COc1ccccc1NC(=O)COc1cc(C)nc(C(C)C)n1 returned Cav3 T inh 1.89, hDAT+cocaine 0.0525, PLAP activator 0.9, PostGolgi ctrl 37.5* and PostGolgi yeast 9.8.
For O=c1c2ccccc2nc(-c2ccoc2)n1CCc1ccccc1 the results were Cav3 T inh -1.66, hDAT+cocaine -0.0398, PLAP activator 0.8, D1 mod -0.133, PostGolgi ctrl 41.4* and PostGolgi yeast -0.6.
`COC(=O)CSc1nc(SCc2ccccc2Cl)nc2c1CCCC2` gave Cav3 T inh -4.99*, hDAT+cocaine 0.987, PLAP activator 1, PostGolgi ctrl 7.4 and PostGolgi yeast 25.7.
Screening CC1Cc2nc(SCC(=O)NCc3ccccc3)n(Cc3ccccc3)c(=O)c2S1 (stereo not drawn) returned Cav3 T inh -2.62, hDAT+cocaine 0.788, PLAP activator 0.9, PostGolgi ctrl 1.4 and PostGolgi yeast 6.8.
